Measurements taken from the supplement of paper PMC10849652.
Targets with a hit are over-represented here; the source holds about 8,800 in all. About 0.5% of all pairs of compound and target were hits. Unmarked numbers belong to inactive results.

Legend:
Test in all cases: log2 fold change, soluble protein after heating vs DMSO (PISA); higher = thermal stabilisation; K562 lysate, 10 uM; active = over 0.2 and 3.5 SD of the protein, either way, in both replicates (recomputed)
alvocidib = compound: CN1CC[C@H](c2c(O)cc(O)c3c(=O)cc(-c4ccccc4Cl)oc23)[C@H](O)C1 [alvocidib]
Procedure, shortened: (§1)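 A 30 min treatment with 10 μM compound was applied to crude K562 extract at 1 mg/mL protein in PBS pH 7.4 with 1 mM MgCl2. Heating for 3 min spanned 48°C-58°C, after which aliquots were pooled, adjusted to 0.5% NP-40 at 4°C and spun at 21,000xg for 90 min. TMTpro 16plex LC-MS/MS of the supernatant, with channel sums equalised, gave values recorded as log-two fold change in thermal stability against solvent controls, from duplicates.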

Tubastatin A = compound: CN1CCc2c(c3ccccc3n2Cc2ccc(C(=O)NO)cc2)C1 [Tubastatin A]
Procedure, shortened: as §1

[1] = compound: CNC(=O)C1=CC=CC=C1NC2=NC(=NC=C2Cl)NC3=C(C=C(C=C3)N4CCOCC4)OC
Procedure, shortened: as §1

defactinib = compound: CNC(=O)c1ccc(Nc2ncc(C(F)(F)F)c(NCc3nccnc3N(C)S(C)(=O)=O)n2)cc1 [defactinib]
Procedure, shortened: as §1

[2] = compound: CNc1nc(-c2ccc3c(N)n[nH]c3c2)cc(N2C[C@@H](C(=O)NC3CCCCC3)CC[C@H]2C)n1
Procedure, shortened: as §1

encorafenib = compound: COC(=O)N[C@@H](C)CNc1nccc(-c2cn(C(C)C)nc2-c2cc(Cl)cc(NS(C)(=O)=O)c2F)n1 [encorafenib]
Procedure, shortened: as §1

[3] = compound: COC(=O)[C@H](CCSC)NC(=O)C1=C(C=C(C=C1)NC[C@H](CS)N)C2=CC=CC=C2
Procedure, shortened: as §1

alisertib = compound: COc1cc(Nc2ncc3c(n2)-c2ccc(Cl)cc2C(c2c(F)cccc2OC)=NC3)ccc1C(=O)O [alisertib]
Procedure, shortened: as §1

gefitinib = compound: COc1cc2ncnc(Nc3ccc(F)c(Cl)c3)c2cc1OCCCN1CCOCC1 [gefitinib]
Procedure, shortened: as §1

[4] = compound: COc1cc2nc(-c3cc(F)ccc3O)nc(N[C@@H]3CNC[C@H]3C(C)(C)O)c2cc1OC
Procedure, shortened: as §1

Chain of UniProt Q9UL45 (Q9UL45 whole entry, looked up): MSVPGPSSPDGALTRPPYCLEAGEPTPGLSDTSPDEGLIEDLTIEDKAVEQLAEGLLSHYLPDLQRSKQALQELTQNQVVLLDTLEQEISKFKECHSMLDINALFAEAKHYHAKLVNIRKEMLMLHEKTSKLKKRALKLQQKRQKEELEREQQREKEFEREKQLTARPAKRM
Chain of UniProt Q6ZRI6 (Q6ZRI6 whole entry, looked up): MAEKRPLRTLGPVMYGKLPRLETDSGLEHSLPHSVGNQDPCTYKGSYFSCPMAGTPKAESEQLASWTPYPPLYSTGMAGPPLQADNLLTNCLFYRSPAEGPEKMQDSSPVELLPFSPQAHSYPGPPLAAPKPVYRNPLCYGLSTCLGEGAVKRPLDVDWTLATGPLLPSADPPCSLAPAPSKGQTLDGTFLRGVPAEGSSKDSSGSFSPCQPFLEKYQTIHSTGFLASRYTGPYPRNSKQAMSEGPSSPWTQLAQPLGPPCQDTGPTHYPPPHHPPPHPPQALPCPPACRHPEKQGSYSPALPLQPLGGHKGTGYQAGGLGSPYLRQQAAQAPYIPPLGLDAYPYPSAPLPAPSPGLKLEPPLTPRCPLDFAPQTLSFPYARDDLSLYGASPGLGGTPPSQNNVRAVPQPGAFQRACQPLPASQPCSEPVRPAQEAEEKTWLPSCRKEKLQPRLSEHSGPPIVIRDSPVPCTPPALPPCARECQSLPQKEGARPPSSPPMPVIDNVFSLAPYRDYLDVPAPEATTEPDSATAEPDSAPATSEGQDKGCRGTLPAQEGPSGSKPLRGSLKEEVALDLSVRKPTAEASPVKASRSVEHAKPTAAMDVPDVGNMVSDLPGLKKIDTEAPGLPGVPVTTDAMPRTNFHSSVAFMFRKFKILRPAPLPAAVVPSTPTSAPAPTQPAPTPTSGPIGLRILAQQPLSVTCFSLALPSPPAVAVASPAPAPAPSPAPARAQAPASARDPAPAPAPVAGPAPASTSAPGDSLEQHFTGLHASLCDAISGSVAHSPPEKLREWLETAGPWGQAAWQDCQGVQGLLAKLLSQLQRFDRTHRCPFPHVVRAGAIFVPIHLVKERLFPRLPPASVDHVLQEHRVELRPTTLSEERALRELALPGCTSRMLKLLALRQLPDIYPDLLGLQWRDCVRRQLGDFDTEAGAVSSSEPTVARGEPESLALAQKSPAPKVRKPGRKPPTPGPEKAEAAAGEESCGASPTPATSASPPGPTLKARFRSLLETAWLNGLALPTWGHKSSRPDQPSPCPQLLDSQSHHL
Chain of UniProt Q12983 (Q12983 whole entry, looked up): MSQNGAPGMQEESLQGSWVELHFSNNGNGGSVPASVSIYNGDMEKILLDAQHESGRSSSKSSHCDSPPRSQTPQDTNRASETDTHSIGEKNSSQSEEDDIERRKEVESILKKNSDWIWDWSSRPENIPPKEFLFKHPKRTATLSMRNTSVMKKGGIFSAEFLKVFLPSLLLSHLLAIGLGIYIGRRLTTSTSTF
Chain of UniProt P30304 (P30304 whole entry, looked up): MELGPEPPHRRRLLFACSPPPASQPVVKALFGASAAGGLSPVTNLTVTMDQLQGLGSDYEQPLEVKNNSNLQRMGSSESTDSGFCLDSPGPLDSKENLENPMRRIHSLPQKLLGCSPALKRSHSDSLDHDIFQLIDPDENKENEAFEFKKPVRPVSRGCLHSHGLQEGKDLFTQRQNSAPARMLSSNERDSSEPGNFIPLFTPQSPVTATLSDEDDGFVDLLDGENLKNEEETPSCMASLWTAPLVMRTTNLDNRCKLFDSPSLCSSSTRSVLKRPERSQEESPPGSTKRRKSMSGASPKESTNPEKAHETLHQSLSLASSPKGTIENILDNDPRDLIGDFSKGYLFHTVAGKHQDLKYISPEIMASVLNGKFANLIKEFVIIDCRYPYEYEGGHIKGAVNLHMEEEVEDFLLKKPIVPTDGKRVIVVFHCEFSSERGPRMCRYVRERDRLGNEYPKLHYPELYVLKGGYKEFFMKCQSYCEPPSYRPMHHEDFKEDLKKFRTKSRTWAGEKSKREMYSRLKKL
Chain of UniProt Q9UNH5 (Q9UNH5 whole entry, looked up): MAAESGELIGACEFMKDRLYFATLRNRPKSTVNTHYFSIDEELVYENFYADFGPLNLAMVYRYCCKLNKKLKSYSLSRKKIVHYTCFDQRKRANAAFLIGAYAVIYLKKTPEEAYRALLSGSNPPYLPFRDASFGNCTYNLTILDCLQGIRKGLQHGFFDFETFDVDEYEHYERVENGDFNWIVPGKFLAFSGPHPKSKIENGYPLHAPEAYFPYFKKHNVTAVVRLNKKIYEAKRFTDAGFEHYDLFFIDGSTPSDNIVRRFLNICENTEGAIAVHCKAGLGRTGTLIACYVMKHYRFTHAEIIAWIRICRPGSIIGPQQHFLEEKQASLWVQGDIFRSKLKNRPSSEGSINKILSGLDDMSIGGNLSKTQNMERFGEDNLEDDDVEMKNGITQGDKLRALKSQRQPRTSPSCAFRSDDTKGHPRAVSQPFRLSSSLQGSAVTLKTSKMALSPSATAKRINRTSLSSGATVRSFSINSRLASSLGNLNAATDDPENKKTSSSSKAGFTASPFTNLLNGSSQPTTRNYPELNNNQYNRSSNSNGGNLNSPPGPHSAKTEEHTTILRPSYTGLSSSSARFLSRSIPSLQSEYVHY
Chain of UniProt Q1RMZ1 (Q1RMZ1 whole entry, looked up): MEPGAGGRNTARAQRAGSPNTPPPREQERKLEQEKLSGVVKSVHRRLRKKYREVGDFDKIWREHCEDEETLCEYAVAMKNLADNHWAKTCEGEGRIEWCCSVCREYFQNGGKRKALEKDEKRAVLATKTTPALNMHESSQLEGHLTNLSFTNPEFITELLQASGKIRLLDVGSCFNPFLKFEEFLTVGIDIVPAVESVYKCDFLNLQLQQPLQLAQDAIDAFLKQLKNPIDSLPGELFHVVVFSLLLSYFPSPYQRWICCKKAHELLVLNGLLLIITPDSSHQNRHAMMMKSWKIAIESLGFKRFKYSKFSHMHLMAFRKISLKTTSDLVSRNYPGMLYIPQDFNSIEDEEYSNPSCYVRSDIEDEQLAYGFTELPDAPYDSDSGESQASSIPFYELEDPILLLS
Chain of UniProt Q6ZU80 (Q6ZU80 whole entry, looked up): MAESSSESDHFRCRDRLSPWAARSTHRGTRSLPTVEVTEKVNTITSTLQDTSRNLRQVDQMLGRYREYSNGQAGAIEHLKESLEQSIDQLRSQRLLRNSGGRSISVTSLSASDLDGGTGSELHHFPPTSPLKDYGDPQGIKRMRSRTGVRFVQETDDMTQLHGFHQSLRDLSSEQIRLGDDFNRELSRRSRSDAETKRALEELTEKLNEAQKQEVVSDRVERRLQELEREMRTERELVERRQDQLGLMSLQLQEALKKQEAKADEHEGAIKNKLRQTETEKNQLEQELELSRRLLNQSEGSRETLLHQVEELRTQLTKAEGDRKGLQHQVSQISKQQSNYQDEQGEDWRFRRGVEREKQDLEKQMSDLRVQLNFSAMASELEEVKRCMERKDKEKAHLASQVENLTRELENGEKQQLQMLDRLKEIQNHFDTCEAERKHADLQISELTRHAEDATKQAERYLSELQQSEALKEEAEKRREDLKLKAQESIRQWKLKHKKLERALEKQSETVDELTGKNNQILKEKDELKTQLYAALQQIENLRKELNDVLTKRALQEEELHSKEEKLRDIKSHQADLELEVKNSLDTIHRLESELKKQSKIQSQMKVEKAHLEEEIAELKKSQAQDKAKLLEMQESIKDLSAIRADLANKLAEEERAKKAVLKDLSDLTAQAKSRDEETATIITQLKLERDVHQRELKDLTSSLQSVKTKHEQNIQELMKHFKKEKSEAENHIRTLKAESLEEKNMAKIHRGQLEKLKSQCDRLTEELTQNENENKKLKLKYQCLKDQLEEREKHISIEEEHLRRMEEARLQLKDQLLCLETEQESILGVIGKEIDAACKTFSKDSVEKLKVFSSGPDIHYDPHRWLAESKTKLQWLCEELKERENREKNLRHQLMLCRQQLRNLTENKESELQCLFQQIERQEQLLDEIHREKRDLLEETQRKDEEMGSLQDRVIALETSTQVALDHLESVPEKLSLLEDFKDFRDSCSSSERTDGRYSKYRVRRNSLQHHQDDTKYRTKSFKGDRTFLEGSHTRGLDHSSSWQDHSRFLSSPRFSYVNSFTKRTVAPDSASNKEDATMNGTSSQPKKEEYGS
Chain of UniProt Q8IWZ6 (Q8IWZ6 whole entry, looked up): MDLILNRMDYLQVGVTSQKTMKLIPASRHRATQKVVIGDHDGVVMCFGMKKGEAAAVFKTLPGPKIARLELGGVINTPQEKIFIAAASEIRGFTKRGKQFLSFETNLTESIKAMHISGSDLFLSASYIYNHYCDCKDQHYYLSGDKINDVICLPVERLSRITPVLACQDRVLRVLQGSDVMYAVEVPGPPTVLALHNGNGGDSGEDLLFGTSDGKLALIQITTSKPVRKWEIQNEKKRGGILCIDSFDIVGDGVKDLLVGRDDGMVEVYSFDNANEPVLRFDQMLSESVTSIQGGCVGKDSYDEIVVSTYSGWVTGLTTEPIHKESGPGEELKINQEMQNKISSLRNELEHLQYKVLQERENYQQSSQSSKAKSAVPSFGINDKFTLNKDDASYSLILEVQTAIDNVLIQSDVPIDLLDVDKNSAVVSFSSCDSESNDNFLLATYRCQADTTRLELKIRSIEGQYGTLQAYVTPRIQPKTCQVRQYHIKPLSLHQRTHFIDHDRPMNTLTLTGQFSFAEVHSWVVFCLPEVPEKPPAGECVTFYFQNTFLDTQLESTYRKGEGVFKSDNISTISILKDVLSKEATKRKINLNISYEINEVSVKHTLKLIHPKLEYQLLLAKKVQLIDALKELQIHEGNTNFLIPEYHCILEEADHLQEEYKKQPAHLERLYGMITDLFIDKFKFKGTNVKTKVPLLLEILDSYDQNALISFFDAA
Chain of UniProt Q7Z4R8 (Q7Z4R8 whole entry, looked up): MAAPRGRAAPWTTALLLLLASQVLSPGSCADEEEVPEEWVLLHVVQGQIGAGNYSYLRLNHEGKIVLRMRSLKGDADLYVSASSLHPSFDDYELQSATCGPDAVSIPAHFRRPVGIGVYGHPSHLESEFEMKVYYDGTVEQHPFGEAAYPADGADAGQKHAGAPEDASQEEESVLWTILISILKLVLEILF

Target | log2 fold change (alvocidib) | log2 fold change (Tubastatin A) | log2 fold change [1] | log2 fold change (defactinib) | log2 fold change [2] | log2 fold change (encorafenib) | log2 fold change [3] | log2 fold change (alisertib) | log2 fold change (gefitinib) | log2 fold change [4]
BBS7 (UniProt Q8IWZ6) | 0.027 | -0.123 | -0.028 | -0.212 | -0.042 | 0.024 | 0.091 | 0.123 | -0.016 | –
ATXN2 (UniProt F8WB05) | -0.051 | 0.23 | 0.101 | -0.063 | -0.03 | -0.033 | 0.023 | – | – | 0.033
BLOC1S6 (UniProt Q9UL45) | -0.028 | 0.033 | 0.051 | 0.014 | 0.082 | 0.147 | 0.056 | -0.22 | 0.047 | -0.036
CEP152 (UniProt O94986) | -0.077 | -0.061 | 0.019 | 0.019 | 0.182 | -0.064 | 0.04 | -0.007 | 0.008 | –
CEP76 (UniProt Q8TAP6) | -0.031 | -0.015 | 0.03 | 0.084 | -0.023 | -0.006 | 0.005 | 0.002 | 0.001 | 0
BICRA (UniProt Q9NZM4) | -0.113 | 0.335 | 0.101 | – | 0.884 (active) | – | – | – | – | 0.132
BRAF, A0A2R8Y8E0 | – | – | – | -0.029 | – | 1.3 | 0.076 | – | – | –
CAD (UniProt H7BZB3) | 0.005 | – | 0.28 | 0.036 | – | 0.113 | 0.059 | – | – | –
ATG4D (UniProt Q86TL0) | – | -0.09 | – | – | -0.008 | -0.031 | -0.155 | – | – | –
CDKL5 (UniProt O76039) | 1.14 (active) | – | – | 0.55 | -0.052 | -0.038 | -0.116 | – | – | 0.058
BMT2 (UniProt Q1RMZ1) | -0.004 | – | – | – | – | – | – | 0.025 | -0.27 | –
C6orf120 (UniProt Q7Z4R8) | 0.096 | – | 0.031 | – | 0.066 | – | – | – | – | -0.026
CANX (UniProt D6RHJ3) | – | – | – | 0.174 | – | – | – | 0.068 | -0.242 | 0.07
ATXN2 (UniProt F8WB06) | – | – | – | – | -0.09 | – | – | – | – | –
CAPNS1 (UniProt K7ES78) | – | -0.074 | 0.001 | 0.035 | -0.068 | – | – | – | – | -0.083
CCND3 (UniProt P30281) | 0.144 | -0.001 | 0.024 | – | 0.037 | 0.081 | -0.128 | 0.073 | 0.201 | –
CCP110 (UniProt O43303) | – | -0.045 | -0.115 | 0.181 | 0.008 | 0.075 | 0.125 | – | – | –
ATE1 (UniProt O95260) | -0.024 | – | – | – | – | – | – | – | – | 0.044
CHCHD7 isoform 4 (UniProt Q9BUK0) | -0.097 | 0.082 | – | -0.009 | -0.141 | 0.005 | -0.003 | 0.177 | 0.118 | 0.027
CENPV (UniProt Q7Z7K6) | -0.15 | -0.458 | – | 0.117 | – | 0.323 | -0.045 | -0.205 | 0.789 | –
CDCA8 (UniProt Q53HL2) | 0.091 | – | 0.054 | 0.144 | -0.061 | 0.003 | -0.044 | 0.034 | 0.04 | –
CEP295 isoform 3 (UniProt Q9C0D2) | -0.039 | -0.099 | -0.029 | – | – | -0.154 | 0.149 | 0.018 | -0.041 | -0.016
CHD4, A0A2R8Y521 | – | -0.117 | – | – | 0.155 | 0.046 | -0.086 | 0.133 | 0.167 | -0.454

Target | log2 fold change (alvocidib) | log2 fold change (Tubastatin A) | log2 fold change [1] | log2 fold change (defactinib) | log2 fold change [2] | log2 fold change (encorafenib) | log2 fold change [3] | log2 fold change (alisertib) | log2 fold change (gefitinib) | log2 fold change [4]
CEP57L1 (UniProt Q8IYX8) | -0.024 | -0.143 | 0.141 | – | -0.09 | 0.118 | -0.023 | -0.003 | -0.038 | –
CCAR2 (UniProt G3V119) | – | – | – | – | – | – | – | – | – | -0.032
CEP128 (UniProt Q6ZU80) | -0.294 | 0.565 | – | -0.052 | -0.037 | 0.064 | 0.031 | – | – | –
CDC14A isoform 2 (UniProt Q9UNH5) | – | 0.272 | – | – | – | – | – | 0.075 | 0.078 | 0.019
BNIP3 (UniProt Q12983) | -0.065 | -0.058 | 0.076 | – | 0.081 | 0.015 | 0.018 | -0.043 | 0.021 | -0.128
BAHCC1 (UniProt Q9P281) | -0.569 | – | -0.135 | -0.208 | -0.054 | 0.038 | -0.024 | 0.085 | 0.095 | 0.076
CEP41 (UniProt Q9BYV8) | 0.042 | – | 0.083 | 0.015 | 0.073 | 0.001 | -0.139 | 0.029 | 0.011 | -0.059
CAPNS1 (UniProt U3KPR7) | – | – | – | – | – | – | – | -0.069 | 0.165 | 0.024
CARHSP1 (UniProt H3BNU9) | -0.027 | – | – | – | – | – | – | -0.107 | -0.213 | -0.003
CDK16 isoform 2 (UniProt Q00536) | – | 0.029 | 0.05 | 0.285 | 0.106 | 0.04 | -0.024 | -0.014 | -0.026 | 0.008
BRD3 (UniProt Q15059) | -0.059 | – | 0.105 | 0.017 | 0.09 | -0.016 | 0.018 | -0.003 | -0.15 | -0.015
C16orf70 (UniProt Q9BSU1) | – | 0.075 | 0.082 | 0.216 | -0.005 | 0.04 | -0.135 | – | – | 0.076
ATPSCKMT (UniProt Q6P4H8) | – | -0.368 (active) | – | – | -0.027 | -0.176 | 0.17 | – | – | –
CDC25A (UniProt P30304) | – | -0.406 (active) | -0.121 | – | 0.035 | – | – | 0.005 | -0.002 | 0.019
C15orf39 (UniProt Q6ZRI6) | -0.04 | -0.188 | -0.031 | – | 0.089 | 0.047 | 0.059 | 0.036 | -0.067 | –
CDK11A (UniProt Q9UQ88) | 0.077 | -0.172 | -0.011 | – | 0.023 | – | – | -0.023 | 0 | -0.037
BUD13 (UniProt Q9BRD0) | 0.033 | -0.015 | -0.022 | – | 0.068 | 0.007 | 0.004 | 0.017 | 0.108 | –
CCDC130 (UniProt P13994) | – | -0.066 | -0.275 | – | – | -0.015 | 0.09 | – | – | –
C3AR1 (UniProt Q16581) | 0.055 | – | – | – | – | – | – | 0.358 | 0.053 | –
CASP7 isoform 3 (UniProt P55210) | – | -0.051 | -0.016 | – | -0.059 | 0.16 | 0.379 (active) | -0.058 | 0.108 | 0.079
CAMK2B (UniProt Q13554) | 0.318 | -0.035 | – | 0.009 | -0.069 | -0.045 | 0.067 | 0.001 | 0.026 | -0.005
B3GALT6 (UniProt Q96L58) | – | 0.051 | -0.025 | – | 0.059 | – | – | – | – | –
